High-throughput results (PubChem BioAssay)
Compounds with a hit are over-represented: about 1.4% of the library has one in this group of screens.
HNF4A DNA FP: change in binding of human HNF4 alpha to DNA. activity change, % at 10 µM. actives 0.3% (n = 360,000). HNF4a-FITC DNA binding, fluorescence polarization, 1 h. P41235; in the data active = activity change above about 30%, passing the limit was not always enough
Target sequence (P41235 whole entry, looked up): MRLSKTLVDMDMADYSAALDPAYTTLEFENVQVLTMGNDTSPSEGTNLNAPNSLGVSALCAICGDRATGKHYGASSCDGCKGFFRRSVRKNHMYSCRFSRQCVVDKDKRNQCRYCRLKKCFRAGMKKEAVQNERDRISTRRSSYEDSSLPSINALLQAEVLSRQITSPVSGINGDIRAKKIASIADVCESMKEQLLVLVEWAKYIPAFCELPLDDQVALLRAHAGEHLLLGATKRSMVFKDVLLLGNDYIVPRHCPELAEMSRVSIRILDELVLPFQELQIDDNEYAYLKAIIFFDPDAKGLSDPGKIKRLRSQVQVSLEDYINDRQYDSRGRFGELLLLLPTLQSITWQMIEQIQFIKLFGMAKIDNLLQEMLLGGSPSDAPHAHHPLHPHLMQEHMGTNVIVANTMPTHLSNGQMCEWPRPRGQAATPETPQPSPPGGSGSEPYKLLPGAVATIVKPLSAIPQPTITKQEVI
CRFBP-R2 agonist: agonists of human CRF-binding protein/CRF-R2 receptor complex. HEK293 CRF-R2/CRF-BP, calcium dye fluorescence (FLIPR); percent of saturating CRF peptide response. activation, % at 13.2 µM. actives 0.46% (n = 350,000). AID 588473;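 active = activation of at least 50%, plus an integration ratio under a set limit after plate pattern correction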;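 also: plate controls were neutral control wells without compound for no effect and CRF at EC100 for full effect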
IDE cell activ: IDE (human) activation, cell-based; activation, % at 5.96 µM; HEK cells, FAbeta-B cleavage, fluorescence polarization; 0% vehicle, 100% cell-free pure enzyme wells; AID 493087; actives 0.073% (n = 340,000);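 active = activation above the mean of all tested compounds plus 3 SD, set per screening campaign, cut at about 17% in these data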
TPT1 inh: C. albicans TPT1 enzyme inhibition | recombinant caTPT1, FP RNA substrate dephosphorylation | inhibition, % at 5 µM | actives 0.81% (n = 300,000);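 active = inhibition above the mean of all tested compounds plus 3 SD, set per screening campaign, cut at about 24% in these data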;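 also: plate controls were DMSO alone for no effect and ferristatin control at 100 nM for full effect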
IDE cell inh: cellular human IDE inhibition. P14735. HEK cells, FAbetaB cleavage, fluorescence polarization. inhibition, % at 5.59 µM. actives 0.41% (n = 320,000);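 active = percent inhibition above the average of all tested compounds plus 3 SD, set per screening campaign, cut at about 16% in these data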;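 also: IDE supplied by intact live HEK cells; FP after avidin binding of uncleaved biotin substrate so inhibition keeps polarization high; 0% = DMSO wells and 100% = 60 µM reference IDE inhibitor Ii1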
caTPT1 confirm: TPT1 (C. albicans) inhibition, confirmation; shares compounds with TPT1 inh; recombinant caTPT1, fluorescence polarization, RNase T1 coupled; inhibition, % at 5 µM; actives 74% (n = 2,400);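 active = inhibition above the primary screen limit, the mean inhibition of all tested compounds plus 3 SD, cut at about 25% in these data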
RNase T1 counter: blocks Aspergillus oryzae RNase T1, a TPT1 counter-screen; shares compounds with TPT1 inh; AID 2153; RNase T1 cleavage, fluorescence polarization, 1536-well; actives 83% (n = 2,400); inhibition, % at 5 µM;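 active = inhibition above the solvent-only control well mean plus 3 SD, limit set per screening run, cut at about 23% in these data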;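 also: plate controls were DMSO wells with enzyme for no effect and wells without RNase T1 for full effect; inhibitors block cleavage so intact labeled substrate keeps polarization high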
IDE cell inh cf: confirmation of human insulin-degrading enzyme inhibitors in cells | shares compounds with IDE cell inh | HEK cells, FAbetaB cleavage, fluorescence polarization | inhibition, % at 5.59 µM | actives 51% (n = 1,200) | AID 435028;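 active = mean inhibition across triplicate wells above the cutoff set by the earlier primary insulin-degrading enzyme screen, cut at about 16% in these data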;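 also: 0% = DMSO wells and 100% = 60 µM reference IDE inhibitor Ii1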
HEK cytotox: HEK cell cytotoxicity, counter-screen for IDE inhibitors; AID 449730; shares compounds with IDE cell inh; actives 28% (n = 1,200); inhibition, % at 5.59 µM; HEK293 cytotoxicity, ATP luminescence; in the data active = inhibition above about 22%;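 also: 0% = vehicle wells and 100% = reference cytotoxic drug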
Starred values were filed as active, the others as inactive.

O=c1/c(=C\c2cc([N+](=O)[O-])cc([N+](=O)[O-])c2O)sc2nc3ccccc3n12 was read as HNF4A DNA FP 40.2*, CRFBP-R2 agonist 6.1, IDE cell activ -6.0, TPT1 inh 91.2*, IDE cell inh 16.3*, caTPT1 confirm 90.9*, RNase T1 counter 93.3*, IDE cell inh cf 19.6* and HEK cytotox 5.8.
For CN(C)CCCNC(=O)C(=O)NCC1CCCO1 (configuration not stated) the results were HNF4A DNA FP -4.2, CRFBP-R2 agonist 1.6, IDE cell activ 4.0, TPT1 inh -1.1 and IDE cell inh 2.4.
Screening CCOC(=O)C1C(=O)NC(SCC(N)=O)=C(C#N)C1c1ccccc1OCC (configuration not stated) returned HNF4A DNA FP 98.7*, CRFBP-R2 agonist 3.8, IDE cell activ -33.8, TPT1 inh 69.9*, IDE cell inh 37.2*, caTPT1 confirm 68.2*, RNase T1 counter 78.1*, IDE cell inh cf 30.6* and HEK cytotox 5.8.
`CCN(CC)c1ccc(/C=C2\CCC(/C=N/NC(=O)c3ccc(=O)n(C)c3)=C2N2CCOCC2)cc1` gave HNF4A DNA FP 119.3, CRFBP-R2 agonist 96.1*, IDE cell activ -20.5, TPT1 inh 116.6*, IDE cell inh 24.6*, caTPT1 confirm 112.9*, RNase T1 counter 111.6*, IDE cell inh cf 57.3* and HEK cytotox 6.3.
`COC(=O)c1cc(C)c(C)cc1NC1OC(CO)C(O)C1O` (configuration not stated) gave HNF4A DNA FP -0.8, CRFBP-R2 agonist -1.9 and IDE cell activ 6.0.
`CCN(CC)c1ccc(/C=C(/C#N)c2nc3ccc(C)cc3[nH]2)c(OC(C)C)c1` gave HNF4A DNA FP -42.1, CRFBP-R2 agonist 175.9*, IDE cell activ -113.0, TPT1 inh 138.8*, IDE cell inh 136.2*, caTPT1 confirm 130.0*, RNase T1 counter 124.2*, IDE cell inh cf 152.4* and HEK cytotox 23.1*.
For Cc1ccc2cc(CCNC(=O)C(C)C)c(=O)[nH]c2c1C the results were HNF4A DNA FP -0.1, CRFBP-R2 agonist 1.0, IDE cell activ 2.5, TPT1 inh 4.7 and IDE cell inh 2.2.
For Cc1cc(C)nc(NN2C(=O)/C(=C/c3ccc(O)cc3)SC2=S)n1 the results were HNF4A DNA FP 93.8*, CRFBP-R2 agonist 39.8, IDE cell activ -109.2, TPT1 inh 57.8*, IDE cell inh 76.2*, caTPT1 confirm 68.3*, RNase T1 counter 71.4*, IDE cell inh cf 148.1* and HEK cytotox 9.8.
For O=c1cc(-c2ccccc2)oc2cc(O)ccc12 the results were HNF4A DNA FP -0.7, CRFBP-R2 agonist -2.9 and IDE cell activ -7.3.
For Cc1cc(N2CCN(C)CC2)nc2ccc(NC(=S)N3CCN(c4cccc(Cl)c4)CC3)cc12 the results were HNF4A DNA FP 0.1, CRFBP-R2 agonist 0.7, IDE cell activ 6.1, TPT1 inh -3.1 and IDE cell inh 3.0.
For CCn1cc(/C=C/c2cc[n+](C)cc2)c2ccccc21 the results were HNF4A DNA FP 81.4, CRFBP-R2 agonist 56.2*, IDE cell activ -15.8, TPT1 inh 39.4*, IDE cell inh 52.5*, caTPT1 confirm 42.5*, RNase T1 counter 49.8*, IDE cell inh cf 83.3* and HEK cytotox 78.9*.
CCN(CC)C(=O)Cn1c(C)c(/C=C/c2cc[n+](C)cc2)c2ccccc21 was read as HNF4A DNA FP 157.7, CRFBP-R2 agonist 29.6, IDE cell activ -12.6, TPT1 inh 108.2*, IDE cell inh 26.3*, caTPT1 confirm 108.2*, RNase T1 counter 106.9*, IDE cell inh cf 24.4* and HEK cytotox 13.0.
